# Measured values reported in PubChem BioAssay (NCATS).
# Records with an inconclusive call do not appear. Calls of active or inactive are those of the source. Calls follow the shape of the dose curve; as a rule, active = well fitted cell-killing curve with a large enough effect; inconclusive = small, poorly fitted or top-dose-only effect; inactive = flat fitted curve, though single readings scatter.
# Assay: Cell Viability - LYMP2-020 (AID 986);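 also: cells exposed to compound for 24 h at 37 °C; nearly all actives have a fitted effect of over 55% in size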;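 as to activity change, negative = viability loss: plate controls were DMSO only for no effect and tetraoctylammonium bromide at 92 µM for full effect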
# Details: series mostly up to 92.2 µM; activity change, negative = viability loss: at the top concentration
# Text: NIH Chemical Genomics Center [NCGC]
# NIH Molecular Libraries Screening Centers Network [MLSCN]
# National Institutes of Environmental Health Sciences [NIEHS]
# National Toxicology Program [NTP]
# We have developed a 1536-well cell-based assay for quantitative high throughput screening (qHTS) against a number of cell lines to determine in vitro cytotoxicity of small molecules. This particular assay uses a human lymphoblastoid cell line (LYMP2-020) purchased from Coriell Institute for Medical Research.
# NCGC Assay Protocol Summary:
# The CellTiter-Glo luminescent cell viability assay (Promega) is a homogeneous method to measure the number of viable cells in culture. The end point readout of this assay is based on quantitation of intracellular ATP, an indicator of metabolic activity, using the luciferase reaction. Luciferase catalyzes the oxidation of beetle Luciferin to oxyluciferin and light in the presence of ATP. The luminescent signal is proportional to amount of ATP present.
# Using the CellTiter-Glo luminescent cell viability assay, the amount of cellular ATP was measured in the lymphoblastoid cell line with complete culture medium following compound treatment for 24 hours. The assay was performed in opaque white Kalypsys 1536-well plates. In the screen, tetraoctylammonium bromide was used as positive control. Library compounds were measured for their ability to cause acute toxicity in the cell line, as reflected by a decrease in intracellular ATP levels, in a concentration-dependent manner. […] AC50 values were determined from concentration-response data modeled with the standard Hill equation.
# qHTS protocol for CellTiter Glo lymphoblastoid cellular assay
# [Step] [Parameter] [Value] [Description]
# 1. Reagent; 5 uL; 2500 lymphoblastoid cells/well
# 2. Time; 5 hr; 37 C incubation
# 4. Controls; 23 nL; Tetraoctylammonium bromide 6.4pM to 92 uM
# 5. Time; 24 hr; 37 C incubation
# 6. Reagent; 5 uL; CellTiter Glo reagent
# 7. Time; 30 min; Room Temperature
# 8. Detection; Luminescence; Viewlux plate reader
# Keywords: cell viability, cytotoxicity, lymphoblastoid cell line, luminescence, NTPHTS, NTPHTS_NCGC, NIEHS, DSSTox, MLSMR, MLSCN, NIH Roadmap, qHTS, NCGC
# Potency is read from the fitted curve at half-maximal effect.
SMILES,"activity change, negative = viability loss",Potency
S=c1[nH]c2ccccc2[nH]1,-1.38% (inactive),
C[N+](=O)[O-],-12.4% (inactive),
CCOS(C)(=O)=O,0.459% (inactive),
CCCCNC(=O)n1c(NC(=O)OC)nc2ccccc21,-17% (inactive),
O=c1ccc(=O)[nH][nH]1,9.67% (inactive),
CCOC(=O)CBr,-15.1% (inactive),
CCCCOCC1CO1 (stereo not given),-2.13% (inactive),
Oc1c(Cl)c(Cl)cc(Cl)c1Cl,-7.68% (inactive),
Nc1ccc(-c2ccc(N)c(Cl)c2)cc1Cl,-25.2% (inactive),
FC(Cl)(Cl)Cl,-0.395% (inactive),
CN(C)c1ccc(N=Nc2ccccc2)cc1,-16% (inactive),
CCCCCOC(=O)c1ccccc1C(=O)OCCCCC,-6.77% (inactive),
C(CCOCC1CO1)COCC1CO1 (stereo not given),-12.6% (inactive),
Nc1cccc(Cl)c1,-4.45% (inactive),
C=CCBr,-0.438% (inactive),
O=C(O)c1cccc(Cl)c1,1.6% (inactive),
CC(Cl)(Cl)Cl,-13.6% (inactive),
Nc1c(Br)cc([N+](=O)[O-])cc1[N+](=O)[O-],-25.2% (inactive),
c1ccoc1,12.3% (inactive),
BrCC(Br)(Br)Br,,15.8 µM (active)

SMILES,"activity change, negative = viability loss",Potency
S=C1NCCN1,-8.16% (inactive),
CC(C)OS(C)(=O)=O,-3.19% (inactive),
CN(C)C(=O)Nc1cccc(C(F)(F)F)c1,4.55% (inactive),
O=C(O)CCl,-15.6% (inactive),
[O-][Cl+2]([O-])O,-2.46% (inactive),
CC(C)[C@]12CC(=O)[C@H](C)[C@H]1C2,9.13% (inactive),
Cl/C=C\Cl,-12.3% (inactive),
Oc1cc(Cl)ccc1Cl,-4.47% (inactive),
CC(C)(Cl)[N+](=O)[O-],-4.54% (inactive),
C/C=C/C=O,-10.7% (inactive),
C=CC=O,-7.84% (inactive),
CCOP(=O)(OCC)OCC,2.04% (inactive),
O=C(Cl)c1ccccc1F,-16.6% (inactive),
c1ccc(NNc2ccccc2)cc1,-1.6% (inactive),
C/C=C/CC#N,0.0956% (inactive),
N#CCc1ccccc1,-5.45% (inactive),
CCCCOC(=O)c1ccccc1N,7.12% (inactive),
BrCC(Br)C1CCC(Br)C(Br)C1 (stereo not given),-2.53% (inactive),
C=CCCl,-18.2% (inactive),
C=CCc1cc(OC)c2c(c1)OCO2,1.51% (inactive),
